An excerpt weighted towards active compounds, which were near 10% of everything screened.
Mm-Cpn inhibitor: blocks the Methanococcus maripaludis chaperonin Mm-Cpn; purified Mm-Cpn ATPase, ADP Transcreener TR-FRET; Potency, µM (highest dose often 76.9 µM), without a hit: top-dose activity, negative = inhibition, hits mostly inhibitors; actives 0.031% (n = 330,000); AID 504842; also: potency is read from the fitted curve at half-maximal effect; nearly all actives have a fitted effect of over 80% in size
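ATP (10 uM final) was added to archaeal chaperonin (25 nM final) after 10 min exposure to test compound at 37°C; after 30 min further incubation, ADP was detected by competitive TR-FRET.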
PLK1 PBD block: inhibitors of human PLK1 polo-box domain binding. Plk1 PBD binding of FITC phosphopeptide, fluorescence polarization. Potency, µM, inactives show max response, negative = inhibition, actives largely listed as inhibitors. actives 2.8% (n = 360,000); also: potency is read from the fitted curve at half-maximal effect; series mostly up to about 57 µM; nearly all actives have a fitted effect of over 65% in size
Target sequence (P53350 whole entry, looked up, the tested form may be a part): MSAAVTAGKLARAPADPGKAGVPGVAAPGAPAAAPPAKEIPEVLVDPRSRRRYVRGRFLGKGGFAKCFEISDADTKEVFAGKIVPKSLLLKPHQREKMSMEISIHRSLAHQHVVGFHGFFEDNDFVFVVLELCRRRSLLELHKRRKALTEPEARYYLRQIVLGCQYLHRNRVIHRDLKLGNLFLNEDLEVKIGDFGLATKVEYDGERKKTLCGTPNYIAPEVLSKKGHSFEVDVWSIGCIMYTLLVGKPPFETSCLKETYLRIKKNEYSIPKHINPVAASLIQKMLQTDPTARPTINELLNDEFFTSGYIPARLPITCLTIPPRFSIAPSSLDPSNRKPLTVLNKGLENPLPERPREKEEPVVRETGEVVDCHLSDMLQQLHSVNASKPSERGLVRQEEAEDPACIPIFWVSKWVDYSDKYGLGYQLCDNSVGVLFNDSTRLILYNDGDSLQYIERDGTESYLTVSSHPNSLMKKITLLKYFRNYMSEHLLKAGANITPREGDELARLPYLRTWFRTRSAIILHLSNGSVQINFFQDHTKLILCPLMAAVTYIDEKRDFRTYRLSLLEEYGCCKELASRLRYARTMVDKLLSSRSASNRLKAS
G9a inh: blocks human histone lysine methyltransferase G9a; G9a H3K9 monomethylation, AlphaScreen, 2 h; Potency, µM (highest dose often 102 µM), for the others: at the highest dose activity, negative = inhibition, usual class: inhibitors; actives 8.8% (n = 350,000); AID 504332; also: potency is read from the fitted curve at half-maximal effect; nearly all actives have a fitted effect of over 75% in size
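Methyltransferase reactions run at room temperature for 2 h (20 nM enzyme, 500 nM biotin-H3K9 peptide, 20 uM SAM) after a 15 min compound preincubation; product detected by AlphaScreen beads and anti-H3K9me1 antibody.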
Sfp PPTase inh: Sfp phosphopantetheinyl transferase inhibition. AID 1490. Biochemical Sfp PPTase activity, qHTS. Q9F4F7. actives 3.5% (n = 310,000). Potency, µM, without a hit: largest response in the series, negative = inhibition, usual class: inhibitors;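 also: the enzyme is Sfp with the accession as filed and its product quenches rhodamine fluorescence; potency is read from the fitted curve at half-maximal effect; 0% = enzyme reaction without inhibitor and -100% = no enzyme wells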
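Fluorescence-quenching assay with 15 nM Sfp, 5 uM rhodamine-CoA and 12.5 uM BHQ-2-labelled ybbR peptide in pH 7.6 Hepes/MgCl2 buffer. Enzyme was pre-incubated with compound for 15 min at room temperature. Rate was taken from the 30-min fluorescence change (525/598 nm).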
VDR inhibitor: inhibitors of human vitamin D receptor; P11473; VDR-SRC2-3 peptide fluorescence polarization, 2 h; Potency, µM, for inactives: max response, negative = inhibition, usual class: inhibitors; actives 0.93% (n = 400,000); AID 504847; also: potency is read from the fitted curve at half-maximal effect
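FP read-out; VDR + SRC2-3 coactivator peptide; 23 nl compound by pintool; 2 h RT incubation; reagents held at 4 deg C, protected from light.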
CCT modulator: modulators of cytosolic chaperonin (CCT/TRiC) activity; purified chaperonin ATPase assay, HTRF ADP detection, 30 min; activity change, % (test concentration not listed), hits read low; actives 0.3% (n = 360,000); in the data active = activity change below about -30%
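ATPase activity: ADP formed was measured by HTRF Transcreener (665/615 nm ratio) after 30 min at 37 deg C with 10 uM ATP. Compounds screened at one 76 uM concentration against 40 or 20 nM TRiC in Tris pH 7.4/KCl/MgCl2/DTT buffer.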
* hit, by the source's call; u = inconclusive; x = no result given; [ ] = dose if it differs, or a comment. Unless noted, calls follow the shape of the dose curve; as a rule, active = well fitted curve in the direction sought with a large enough effect; inconclusive = small, poorly fitted or top-dose-only effect, or another doubt; inactive = no such curve, though single readings can be large; an effect the other way counts as inactive or inconclusive. Unless noted, % is scaled to controls: 0 for no effect and ±100 for the full control effect.

SMILES	Mm-Cpn inhibitor	PLK1 PBD block	G9a inh	Sfp PPTase inh	VDR inhibitor	CCT modulator
COCCN(C(=O)CSc1ncccn1)c1c(N)n(Cc2ccccc2)c(=O)[nH]c1=O	0%	-3%	-9%	x	-3%	-1
CN(O)/C=N/C(=S)Nc1ccc(Cl)cc1Cl	5%	30µM*	3.5µM*	u	u	-1
COc1ccc(C2=CSC3=NNC4(CCCCC4)NN23)cc1	-10%	-15%	40µM*	-23%	-26%	-2
CC1(C)C2CCC1(C)C(OCCNCCOC(=O)Nc1ccccc1)C2 (configuration not stated)	-4%	-17%	-17%	13%	-18%	-40*
COc1ccc(-n2c(CN3CCN(c4ccccc4)CC3)nc3ccc([N+](=O)[O-])cc3c2=O)c(OC)c1	1%	-10%	40µM*	-18%	7%	-3
Cc1ccc(CN(CC2CCCO2)C(=O)CN2C(=O)C(C(C)C)Oc3ccccc32)o1 (configuration not stated)	1%	u	u	45µM*	u	0
CCc1ccccc1NC(=O)Cn1nc(N2CCN(c3ccccc3OC)CC2)ccc1=O	x	x	-7%[59 µM]	x	13%	x
c1ccc(Cc2nnc3sc(-c4ccc5c(c4)OCCO5)nn23)cc1	-4%	-7%	10µM*	u	0%	0
COCCNCC(=O)Nc1nc(C)cs1	-1%	-7%	8.9µM*	45µM*	-2%	-2
CCOc1ccc2c(c1)C(=O)c1cc(OCC(=O)O)ccc1-2	0%	-4%	x	1%	3%	1
C/C(=N/NC(=O)c1cnccn1)c1ccncc1	2%	-16%	1%	-5%	4%	-3
Cc1ccc(NC(=O)NCCOCCn2c(=O)oc3ccccc32)cc1C	x	x	-19%[59 µM]	x	6%	x
CN(C(=O)CSc1nc(C2CCCC2)nc2c1c(=O)n(C)c(=O)n2C)c1ccccc1	x	x	2%[59 µM]	x	4%	x
CCc1nnc(NC(=O)CSc2sc3c(O)cc(=O)[nH]c3c2C#N)s1	-8%	30µM*	10µM*	79µM*	-2%	-2
CCN(CC)CCCNC(=O)C(C)n1nc(C)n2c(cc3occc32)c1=O (configuration not stated)	x	x	-7%[59 µM]	x	10%	x
CC(=O)Nc1ccc(OCCOc2ccc([N+](=O)[O-])cc2)cc1	1%	-18%	u	89µM*	-6%	-3
COc1ccc(/C=C/C(=O)Nc2ccccc2)cc1OC	2%	2%	-35%	0%	1%	-2
CCOc1ccc(NC(=S)NCc2ccc3c(c2)OCO3)cc1	-3%	-5%	10µM*	-13%	-2%	-1
CC(Oc1cccc(Cl)c1)C(=O)Nc1ccc(S(=O)(=O)NC2=NCCCCC2)cc1 (configuration not stated)	0%	-5%	35µM*	x	-5%	-4
COc1cc(/C=N/Nc2nc3ccccc3[nH]2)ccc1O	-6%	-4%	-2%[59 µM]	11µM*	-7%	-5
CCCNC(=O)CSc1nnc(NC(=O)C2CC(=O)N(c3ccccc3OC)C2)s1 (configuration not stated)	x	u	x	x	x	1
O=C1NC(=O)C(=Cc2ccccc2[N+](=O)[O-])S1	x	13µM*	x	x	u	1
COc1ccc(CCC(=O)Nc2nc(-c3ccncc3)cs2)cc1	-1%	x	8.9µM*	-17%	x	x
Cc1cccc(C(=O)NC(=S)N2CCN(C)CC2)c1	1%	-2%	79µM*	-29%	1%	-4
CCCCCCCCCCCCCCCC(=O)NCCc1c[nH]c2ccccc12	x	-6%	30%[12.7 µM]	8%	7%	0
O=C(NCCc1ccc(Cl)cc1)c1nnc(Cc2ccc(Cl)cc2Cl)o1	x	x	6%[59 µM]	x	-1%	x
CCCN(CCC)CCNC(=O)c1cc2c(=O)oc3ccc(C)cc3c2s1	x	x	-34%[59 µM]	x	3%	x
Cc1cc(S(=O)(=O)N2CCN(Cc3noc(CCC(=O)N4CCCCC4)n3)CC2)ccc1F	x	x	u	x	3%	x
FC1(F)C(F)(F)C(F)(F)C2(F)C(F)(F)C(F)(F)C(F)(F)C(F)(F)C2(F)C1(F)F (configuration not stated)	x	x	3%[12.7 µM]	11%	0%	x
COc1ccc(-c2noc(CSCC(=O)Nc3ccc(C)cc3Br)n2)cc1OC	x	x	3%[59 µM]	x	7%	x

Bioassay records as filed in PubChem BioAssay.
